Source: PubChem BioAssay AID1159580 (chemical genetic matrix, 2015)
The campaign covered roughly 5,500 compounds. About 2,000 (36%) were called active. Another 18% or so got no clear call; they are omitted. No stated cut-off is given here; in the data, active means normalized growth mostly below about 0.91 (no sharp cut-off); inconclusive means no clear call, values can overlap the other calls; inactive means mostly above about 0.92. The list shows a part of the results.

Assay: chemical genetic growth profiling, strain panel (AID 1159580);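 further: tested at 20 µM; growth read once vehicle control cultures reached saturation at 30 °C; 1 = growth at the plate median or of vehicle wells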
Details: S. cerevisiae deletion strains, growth OD

Measured: normalized growth

O=C1c2ccccc2C(=O)c2sccc21
active: locus YAR019C, strain CDC15, stronger effect = lower value 0.556 | locus YBL105C, strain PKC1, stronger effect = lower value 0.778 | locus YBR135W, strain CKS1, stronger effect = lower value 0.716 | locus YBR136W, strain MEC1, stronger effect = lower value 0.718 | locus YBR160W, strain CDC28, stronger effect = lower value 0.75 | locus YDL017W, strain CDC7, stronger effect = lower value 0.72 | locus YDL028C, strain MPS1, stronger effect = lower value 0.749 | locus YDL101C, strain DUN1, stronger effect = lower value 0.466 | locus YDL108W, strain KIN28, stronger effect = lower value 0.752 | locus YDL132W, strain cdc53, stronger effect = lower value 0.674 | locus YDL214C, strain PRR2, stronger effect = lower value 0.233 | locus YDR052C, strain DBF4, stronger effect = lower value 0.646 | locus YDR054C, strain cdc34, stronger effect = lower value 0.556 | locus YDR226W, strain ADK1, stronger effect = lower value 0.751 | locus YDR477W, strain SNF1, stronger effect = lower value 0.209 | locus YER123W, strain YCK3, stronger effect = lower value 0.183 | locus YER133W, strain GLC7, stronger effect = lower value 0.225 | locus YFL009W, strain cdc4, stronger effect = lower value 0.59 | locus YFL029C, strain CAK1, stronger effect = lower value 0.4 | locus YFR003C, strain YPI1, stronger effect = lower value 0.694 | locus YFR019W, strain FAB1, stronger effect = lower value 0.171 | locus YFR028C, strain CDC14, stronger effect = lower value 0.649 | locus YGR040W, strain KSS1, stronger effect = lower value 0.182 | locus YGR052W, strain FMP48, stronger effect = lower value 0.156 | locus YGR092W, strain DBF2, stronger effect = lower value 0.152 | locus YHR030C, strain SLT2, stronger effect = lower value 0.157 | locus YHR079C, strain IRE1, stronger effect = lower value 0.211 | locus YHR082C, strain KSP1, stronger effect = lower value 0.204 | locus YHR205W, strain SCH9, stronger effect = lower value 0.124 | locus YIL147C, strain SLN1, stronger effect = lower value 0.669 | locus YJL095W, strain BCK1, stronger effect = lower value 0.154 | locus YJL128C, strain PBS2, stronger effect = lower value 0.595 | locus YJL157C, strain FAR1, stronger effect = lower value 0.227 | locus YJR016C, strain ILV3, stronger effect = lower value 0.483 | locus YJR066W, strain TOR1 (second series), stronger effect = lower value 0.147 | locus YJR066W, strain TOR1, stronger effect = lower value 0.15 | locus YKL048C, strain ELM1, stronger effect = lower value 0.33 | locus YKL067W, strain YNK1, stronger effect = lower value 0.272 | locus YKL101W, strain HSL1, stronger effect = lower value 0.209 | locus YKL193C, strain SDS22, stronger effect = lower value 0.498 | locus YKL203C, strain TOR2, stronger effect = lower value 0.158 | locus YLR113W, strain HOG1, stronger effect = lower value 0.303 | locus YLR133W, strain CKI1, stronger effect = lower value 0.196 | locus YLR403W, strain SFP1, stronger effect = lower value 0.154 | locus YML070W, strain DAK1, stronger effect = lower value 0.214 | locus YMR001C, strain CDC5, stronger effect = lower value 0.614 | locus YMR205C, strain PFK2 (second series), stronger effect = lower value 0.236 | locus YMR277W, strain FCP1, stronger effect = lower value 0.46 | locus YNL006W, strain LST8, stronger effect = lower value 0.593 | locus YNL020C, strain ARK1, stronger effect = lower value 0.183 | locus YNL161W, strain CBK1, stronger effect = lower value 0.636 | locus YNL183C, strain NPR1, stronger effect = lower value 0.161 | locus YNL207W, strain RIO2, stronger effect = lower value 0.473 | locus YNL222W, strain SSU72, stronger effect = lower value 0.634 | locus YNL307C, strain MCK1 (second series), stronger effect = lower value 0.16 | locus YOL078W, strain AVO1, stronger effect = lower value 0.511 | locus YOL136C, strain PFK27, stronger effect = lower value 0.192 | locus YOR061W, strain CKA2, stronger effect = lower value 0.244 | locus YOR119C, strain RIO1, stronger effect = lower value 0.221 | locus YOR231W, strain MKK1, stronger effect = lower value 0.206 | locus YOR329C, strain SCD5, stronger effect = lower value 0.579 | locus YPL031C, strain PHO85, stronger effect = lower value 0.184 | locus YPL153C, strain RAD53, stronger effect = lower value 0.207 | locus YPL204W, strain HRR25, stronger effect = lower value 0.198 | locus YPL209C, strain IPL1, stronger effect = lower value 0.684 | locus YPL256C, strain CLN2, stronger effect = lower value 0.223 | locus YPR025C, strain CCL1, stronger effect = lower value 0.705 | locus YPR106W, strain ISR1, stronger effect = lower value 0.601 | locus YPR111W, strain DBF20, stronger effect = lower value 0.691 | strain NNK1, stronger effect = lower value 0.305 | strain TSCII, stronger effect = lower value 0.527
